EBV LMP1 NFkB: inhibitors of Epstein-Barr LMP1-induced NF-kappaB reporter; LMP1-induced NF-kappaB luciferase reporter cells, luminescence; inhibition, % at 12.5 µM; 350,000 tested, 0.69% active; in the data active = inhibition above about 41%;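 note: 0% = neutral control wells and 100% = reference inhibitor control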
NCOA2 inhibitor: human SRC2 (NCOA2) inhibition; HEK293 GAL4-SRC2 luciferase reporter, luminescence; 370,000 tested, 0.17% active; inhibition, % at 9 µM; AID 651957;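 active = inhibition above the mean inhibition of all tested compounds plus 3 SD, set per campaign, cut at about 52% in these data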;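 note: 0% = DMSO treated cells and 100% = cells given Gossypol at 36 µM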
SRC3 inh: inhibitors of human steroid receptor coactivator 3 (SRC3) | Q9Y6Q9 | 360,000 tested, 0.17% active | inhibition, % at 3.6 µM | AID 588352 | HEK293 GAL4-SRC3 luciferase reporter, luminescence;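 active = inhibition above a per-campaign cutoff, the mean of all compounds plus 3 SD, cut at about 60% in these data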;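 note: 0% = DMSO-treated cells and 100% = gossypol-treated cells at 36 µM; higher means less SRC3-driven luciferase light from the GAL4 reporter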
SRC1 inh: inhibits human SRC1 coactivator. inhibition, % at 3.6 µM. HEK293 GAL4-SRC1 luciferase reporter, luminescence. Q15788. 360,000 tested, 0.12% active;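 active = inhibition above the campaign mean plus 3 SD, with each screening campaign given its own cutoff, cut at about 60% in these data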;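 note: 0% = DMSO treated cells and 100% = gossypol at 36 µM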
Shn3 inh set2: inhibitors of Schnurri-3 3'UTR reporter in osteoblasts; Clone20 osteoblast Shn3 3'UTR firefly luciferase, 24 h; inhibition, % at 12.5 µM; 360,000 tested, 0.52% active; AID 588674;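 active = mean inhibition of at least 75% with every replicate also reaching 75%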;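 note: 0% = median of neutral control wells and 100% = pilot-screen positive control compound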
NR5A2 inv ag: suppresses constitutive activity of human LRH-1; HEK293T StAR-luciferase reporter, LRH-1 transfected, 24 h; inhibition, % at 3.6 µM; 360,000 tested, 0.13% active;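 active = inhibition above the mean inhibition of all tested compounds plus 3 SD, cut at about 73% in these data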;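 note: 0% = DMSO wells and 100% = reporter-only cells lacking LRH-1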
Target sequence (O00482 whole entry, looked up): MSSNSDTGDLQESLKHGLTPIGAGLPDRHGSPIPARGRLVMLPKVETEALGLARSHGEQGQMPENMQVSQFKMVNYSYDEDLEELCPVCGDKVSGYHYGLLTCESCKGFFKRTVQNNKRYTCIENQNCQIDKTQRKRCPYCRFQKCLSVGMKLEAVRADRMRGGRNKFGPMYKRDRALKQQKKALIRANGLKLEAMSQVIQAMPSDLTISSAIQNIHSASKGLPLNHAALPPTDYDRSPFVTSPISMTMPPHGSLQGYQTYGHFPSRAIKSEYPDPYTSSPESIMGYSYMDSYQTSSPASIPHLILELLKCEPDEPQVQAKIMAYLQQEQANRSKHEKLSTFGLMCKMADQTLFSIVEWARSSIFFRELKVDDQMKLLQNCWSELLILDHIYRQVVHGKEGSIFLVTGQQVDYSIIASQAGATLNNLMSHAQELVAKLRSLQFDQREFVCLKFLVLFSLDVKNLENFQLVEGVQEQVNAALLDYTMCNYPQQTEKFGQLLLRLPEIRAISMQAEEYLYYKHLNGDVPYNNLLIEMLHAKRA
Numbers without * were called inactive; ? = inconclusive; / = not tested or not shown. Most compounds without a hit are left out; they make up all but 1.2% or so of the library.

SMILES	EBV LMP1 NFkB	NCOA2 inhibitor	SRC3 inh	SRC1 inh	Shn3 inh set2	NR5A2 inv ag
COc1ccc2c(c1)CO[C@H]([C@H](O)CO)[C@H]2/C=C/c1ccccc1	/	10	/	/	/	/
COc1ccc(/C=C2/CCC(CN3CCOCC3)C2=O)cc1 (stereo unspecified)	86*	-85	-12	-31	?	2
O=C(Nc1nc2cc3c(cc2s1)OCCO3)c1ccncc1	-2	-9	-76	-80	-52	-112
Cc1nnc(NC(=O)c2cccc(F)c2)s1	-7	-6	-15	-6	-27	-4
CCOc1cc(Br)cc(/C=N/NC(=O)c2cccnc2)c1O	68*	24	61	26	92*	29
CCOC(=O)Cn1c(S(=O)(=O)Cc2ccccc2Cl)nc(-c2ccccc2)c1-c1ccccc1	-13	/	15	-17	88*	11
O=C(NC1CCCCN(Cc2ccc(Cl)cc2)C1=O)c1ccc2ccccc2c1 (stereo unspecified)	/	9	/	/	/	/
CCOC(=O)c1cnc(-n2nc(C)cc2C)nc1NCc1ccc2c(c1)OCO2	10	-22	4	9	94*	7
CC(=O)NC(Cc1ccc2c(c1)OCO2)C(=O)N1CCCC1 (stereo unspecified)	/	0	/	/	/	/
COC(=O)[C@@]12CCCCC3=C1N(CCC3)C(=O)[C@H]2CC(=O)NCc1cccc(C(F)(F)F)c1	/	0	/	/	/	/
O=C1CCC2(CCC(c3ccccc3)CC2)N1CCO (stereo unspecified)	/	-8	/	/	/	/
COC1(OC)N=C(N)C2(C#N)C(c3ccccc3)NC(C)=CC12C#N (stereo unspecified)	-8	2	7	-72	8	19
Cc1cc(C(=O)CN2C(=O)c3ccccc3S2(=O)=O)c(C)n1CC1CCCO1 (stereo unspecified)	80*	88*	88*	80*	68	89*
COc1ccccc1N1CCN(C(=O)c2cc3ccccc3[nH]2)CC1	34	-23	-12	0	-8	16
Cc1ccc2c(c1)N(CC(=O)N1CCCCCC1)C(=O)c1cccnc1O2	7	-1	19	6	3	-4
COCCCNC(=O)[C@@H](Cc1ccccc1)NC(=O)[C@H]1O[C@@H](n2ccc(=O)[nH]c2=O)[C@H](O)[C@@H]1O	/	-18	/	/	/	/
COc1ccc(CNS(=O)(=O)/C=C/c2ccc(OC)cc2CNC(=O)OC(C)(C)C)cc1	/	-26	/	/	/	/
Cc1cc(Br)ccc1NC(=O)CNC(=O)Cn1ncc(Cl)c(Cl)c1=O	83*	-13	-40	-27	58	-28
Cc1ccccc1NC1=C/C(=N\S(=O)(=O)c2cccs2)c2ccccc2C1=O	91*	-20	88*	80*	98*	-3
CCOC(=O)CSC1=N/C(=C\c2cccnc2)C(=O)N1c1ccc(OC)cc1	56*	-32	22	-2	-9	-2
Cc1ccc(NC(=O)c2ccc(Cl)c(N3C(=O)C=CC3=O)c2)cc1	7	-35	-50	-45	92*	-42
CCN(CC)c1ccc(C(NC(=O)C(C)C)c2ccc3cccnc3c2O)cc1 (stereo unspecified)	72*	32	50	43	80	96*
O=C(Nc1ccc(Cl)c(Cl)c1)c1ccc(Cl)c(Cl)c1	-23	-59	-96	-97	-45	-89
Cn1c2c(c(=O)[nH]c1=O)C(c1cccc(O)c1)C1=C(N2)c2ccccc2C1=O (stereo unspecified)	47*	-25	54	32	71	-10
COc1ccc(C(=O)C2(C(=O)NCc3ccccc3)CC(c3ccccn3)=NO2)cc1 (stereo unspecified)	/	-28	/	/	/	/
SMILES	EBV LMP1 NFkB	NCOA2 inhibitor	SRC3 inh	SRC1 inh	Shn3 inh set2	NR5A2 inv ag
CCCCCCN1C[C@H](n2cc(-c3ccc(F)cc3)nn2)[C@@H](O)C[C@@H]1c1ccc(Cl)cc1	-16	26	8	0	95*	-15
CC(NC(=O)Cn1ncc(Cl)c(Cl)c1=O)C12CC3CC(CC(C3)C1)C2 (stereo unspecified)	-94	/	11	-36	98*	-32
O=[N+]([O-])c1ccc(O)c(/C=N/Nc2nc3ccccc3[nH]2)c1	28	8	64*	17	72	91*
C[C@@H](C[C@@H](O)[C@H](O)C(C)(C)O)[C@@H]1CC[C@]2(C)C3=CC[C@H]4C(C)(C)C(=O)CC[C@]4(C)[C@H]3CC[C@@]12C	6	10	22	12	92*	10
COc1ccc(/C=C2\CCc3ccccc3C2=O)cc1OC	8	-81	-65	-61	-36	-128
COC(=O)c1cc(S(=O)(=O)N2CCN(c3cccc(C(F)(F)F)c3)CC2)cn1C	/	8	/	/	/	/
COc1cc(COCC(O)CN2C(C)CCCC2C)cc(OC)c1OC (stereo unspecified)	88*	23	3	-26	16	2
COc1cc2cc(C(=O)N3CCN(c4ccccc4OC)CC3)[nH]c2cc1OC	53*	-21	-17	-5	2	13
O=C(Nc1ccc(Cl)cc1)Nc1ccc(N2CCCC2)c(S(=O)(=O)Nc2ccccc2Cl)c1	39	10	16	13	97*	15
CCOC(=O)Nc1ccc2c(c1)[C@@]1(CC(=O)N(CC(C)C)C1c1ccccc1)C(=O)N2C (stereo partly specified)	/	2	/	/	/	/
COc1ccccc1N1CCN(C(=O)c2cc3c(C)nn(-c4ccccc4)c3s2)CC1	/	-12	/	/	/	/
COc1cc(NC(=O)c2cccs2)c(C(=O)OCC(=O)c2cc(C)n(-c3ccccc3)c2C)cc1OC	59*	57*	27	11	9	2
CCOc1cc(CNCCCN2CCOCC2)cc(Br)c1OCc1ccccc1Cl	-27	13	20	-8	86*	14
COc1cc2[nH]c(C(=O)Nc3ccc4c(c3)OCCO4)cc2c(OC)c1OC	19	2	7	15	-26	-17
Cc1ccc(S(=O)(=O)N2CCCCC2)cc1NC(=O)Cn1ncc(Cl)c(Cl)c1=O	-31	-17	-19	0	100*	-22
COc1cc2c(CCNC(C)=O)c[nH]c2cc1Cl	74*	5	13	-30	1	5
O=C(Oc1c(CN2CCOCC2)cc(Cl)c2cccnc12)c1ccccc1Cl	71*	1	19	-5	?	1
c1csc(C(c2nnnn2C2CCCCC2)N2CCCC3(CCCCC3)C2)c1 (stereo unspecified)	8	-14	16	0	36	14
CN(c1ncnc(N)c1[N+](=O)[O-])C1CCS(=O)(=O)C1 (stereo unspecified)	16	30	55	58	11	23
O=C(N[C@H](C(=O)N1CCC[C@H]1C(=O)NC1CCCC1)C1CCCCC1)c1ccco1	/	17	/	/	/	/
COc1ccc2[nH]cc(CCNC(C)=O)c2c1	4	-13	-13	12	12	0
COc1cc(NC(=O)CSc2nc(C)cc(=O)[nH]2)cc(OC)c1	/	-18	/	/	/	/
COC(=O)c1cc2c(c3c4ccccc4n(S(=O)(=O)c4ccc(C)cc4)c13)C(=O)N(CC(C)C)C2	/	-34	/	/	/	/
COC(=O)[C@]12C[C@H](CC(=O)NCc3ccccc3)C(=O)N(Cc3cccc4ccccc34)C1=C[C@H](C(C)(C)C)O[C@@H]2C	/	16	/	/	/	/
CC(C)C[C@H]1COc2cccc(F)c2S(=O)(=O)N1Cc1cn(Cc2ccc(C(F)(F)F)cc2)nn1	/	3	/	/	/	/
CCCCCCN1CCS(=O)(=O)N(Cc2ccc(C)cc2)C(C(=O)OC)C1 (stereo unspecified)	/	-8	/	/	/	/
COCCn1c(SCC(=O)NCc2ccco2)nnc1-c1c[nH]c2ccccc12	73*	-29	12	-7	-10	-3
